KKLEB tox: cytotoxicity in KKLEB CF airway cells, primary screen, cytotoxicity control for CF NF-kB inhibitor project, cell-based, uHTS, fluorescence assay plates; KKLEB CF airway cells viability, ATPlite luminescence, overnight; stronger effect = lower value; cells stimulated with P. aeruginosa culture filtrate; activity change (cytotoxicity), % at 5 µM; actives 0.36% (n = 360,000); AID 602141, 2011;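 active = corrected activity change at or below -50% at 5 µM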
TROY signal inh: inhibitors of TROY-driven NF-kB signaling, primary screen, Q293 LMP1-TROYcd cells, NF-kB luciferase, uHTS | inhibition, % at 10 µM | Q293 LMP1-TROYcd NF-kB luciferase reporter, 4 h | AID 1347056, 2019 | actives 0.98% (n = 360,000);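 active = compounds whose plate-normalised and pattern-corrected inhibition of the luciferase reporter signal at the single screening dose is 50% or more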
Peg3 promoter: Peg3 promoter-driven luciferase inhibitors, primary screen, cell-based, HeLa, luciferase luminescence; AID 588405, 2011; inhibition, % at 20 µM; HeLa PEG-Prom luciferase reporter, overnight; actives 1.7% (n = 360,000);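 active = inhibition of at least 50% at 20 µM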
CF NFkB inh: inhibitors of PAF-induced NF-kB signaling, primary screen, cell-based, GFP fluorescence, uHTS. inhibition, % at 5 µM. KKLEB NF-kB-GFP reporter, GFP fluorescence overnight. actives 0.86% (n = 360,000);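 active = at least 50% inhibition at 5 µM, scaled per plate between neutral and stimulator controls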;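 also: PAF is a Pseudomonas aeruginosa culture filtrate used as stimulus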
TWEAK-Fn14 inh: inhibitors of TWEAK-Fn14 signaling, primary screen, luciferase reporter cells, uHTS | TWEAK-stimulated Fn14 reporter cells, luciferase luminescence, 8 h | inhibition, % at 10 µM | actives 2% (n = 360,000) | AID 1159606, 2016; in the data active = inhibition above about 50%
HIF-2a inh: HIF-2a reporter inhibitors, primary screen, luminescence, 786-0 RCC cells; 786-0 RCC cells HIF-2a reporter, luciferase luminescence, overnight; inhibition, % at 18.8 µM; actives 0.72% (n = 360,000);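 active = inhibition of the luminescence signal of 40% or more relative to plate controls, in a single-dose primary screen at 18.75 µM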
Hits are given with their value; 0 = inactive; - = not tested or not shown. Compounds with a hit are over-represented: about 4% of the library has one in this group of screens.

SMILES	KKLEB tox	TROY signal inh	Peg3 promoter	CF NFkB inh	TWEAK-Fn14 inh	HIF-2a inh
COc1ccc(-n2ncc3c(N4CCC(C)CC4)ncnc32)cc1	0	69.0	0	0	66.4	0
O=[N+]([O-])c1cc(C(F)(F)F)cc([N+](=O)[O-])c1NCCNC(=S)Nc1cccc(F)c1	0	68.5	0	0	0	0
Cc1nc(-c2cccc(NC(=O)c3ccc(Cl)c(S(=O)(=O)N4CCCC4)c3)c2)cs1	0	0	55	0	0	0
CCCCn1nnnc1C(c1ccccc1)N1CCN(C/C=C/c2ccccc2)CC1 (stereo not given)	0	0	0	0	0	0
CCN(CC)C(=O)[C@H]1C[C@H](CC(=O)NCc2ccco2)C(=O)N2CCc3c([nH]c4cc(-c5ccco5)ccc34)[C@]12C	0	0	0	0	0	0
COC(CNS(=O)(=O)c1ccc(S(=O)(=O)NC2CC2)cc1)OC	0	0	0	0	0	0
O=[N+]([O-])c1ccc(Cl)cc1NCC1CCCO1 (stereo not given)	0	0	0	0	0	0
CC1CCCCN1S(=O)(=O)c1ccc(C(=O)Nc2ccccc2-c2nc3ccccc3[nH]2)cc1 (stereo not given)	0	0	0	0	53.0	0
N=c1n(Cc2ccc(Cl)cc2)c2ccccc2n1CC(O)COc1ccccc1 (stereo not given)	0	0	101	0	0	0
CN1OC[C@@H]2CN(C(=O)C(C)(C)C)[C@H](c3cccc(Br)c3)C[C@@H]21	0	64	0	0	61	0
O=C(COC(=O)c1cc([N+](=O)[O-])ccc1N1CCOCC1)Nc1cccc(F)c1	0	0	0	0	0	0
COC(=O)C1=C(C)N(Cc2ccco2)C(=O)/C1=C\c1ccc([N+](=O)[O-])cc1	0	0	94	0	0	0
Cc1ccc2sc(-c3ccc(NC(=O)/C=C\C(=O)O)cc3)nc2c1	0	0	0	0	55	0
CC(=O)Nc1cc(N=Cc2ccc(O)cc2O)c(Cl)cc1Cl	0	0	0	0	98.7	0
COc1ccc(-c2cnc3c(NC=O)cc(-c4cc(OC)c(OC)c(OC)c4)cn23)cc1OC	0	0	65	0	0	0
COC1=CC(=O)OC(c2ccc(C(F)(F)F)cc2)C1 (stereo not given)	-	-	-	-	-	0
CCOc1ccccc1NC(=O)Cn1nnc(C(=O)NCc2ccc3c(c2)OCO3)c1N	0	0	0	0	0	0
COC1C(C)=C(C)C(=O)N1Cc1ccccc1 (stereo not given)	0	0	0	0	0	0
C[C@H](CO)N1C[C@H](C)[C@@H](CN(C)Cc2ccc(C(=O)O)cc2)Oc2c(NS(=O)(=O)c3cn(C)cn3)cccc2C1=O	0	0	0	0	0	0
Fc1ccc(-n2nnnc2-c2cnc(-c3cccs3)nc2C(F)(F)F)cc1	0	58.8	100.2	0	102.1	0
O=c1[nH]c2cc3ccccc3cc2nc1-c1nnnn1C1CCCC1	-	0	-	-	0	0
O=C(CSc1ccc(-c2ccccn2)nn1)c1ccc(F)cc1	0	0	0	0	81.8	0
O=C(C1CCC(=O)N(C2CC2)C1)N(CCO)Cc1ccccc1 (stereo not given)	0	0	0	0	0	0
CN(C)C(=O)CSc1nnc(-c2ccc(S(=O)(=O)N3CCCC3)cc2)n1C	0	0	0	0	0	0
CC(=O)OC[C@]12CC[C@H]3[C@@](C)(CC[C@H]4C(C)(C)CCC[C@]34C)[C@@H]1CC(C1=CC(=O)OC1O)O2 (stereo not given in full)	-81	88	105	92	108	89
SMILES	KKLEB tox	TROY signal inh	Peg3 promoter	CF NFkB inh	TWEAK-Fn14 inh	HIF-2a inh
CCCCc1nc(SCC(=O)N2CCCC2)c2c(=O)n(C)c(=O)n(C)c2n1	0	0	0	0	0	0
COC(=O)C(C(C)=O)C1=C/C(=N\S(=O)(=O)c2ccc(C)cc2)c2ccccc2C1=O (stereo not given)	0	0	0	0	0	0
O=C(N/N=C/c1sc(N2CCOCC2)nc1-c1ccccc1)c1ccccc1Cl	0	0	0	0	0	0
C[C@@H]1Cc2c(O)c(O)cc(O)c2C(=O)O1	0	0	0	0	0	0
COc1cccc(C(O)c2nc(-c3cccc(F)c3)cs2)c1 (stereo not given)	0	0	0	0	0	0
CCOC(=O)c1c(NC(=O)CSc2nnc(-c3c[nH]c4ccccc34)n2C)sc2c1CCCC2	0	0	0	0	56	0
O=C(NC1CC1)c1sc2cc(Cl)ccc2c1Cl	0	0	0	0	0	0
COc1ccc(-c2oc(NC(=O)CSc3ncn[nH]3)c(C#N)c2-c2ccc(OC)cc2)cc1	0	0	0	0	0	0
O=[N+]([O-])c1ccccc1NS(=O)(=O)c1ccccc1	0	0	0	0	0	0
CC(C)=CCc1c(O)cc2oc3c(CC=C(C)C)c(O)c(O)c(CC=C(C)C)c3c(=O)c2c1O	0	58	0	0	82	0
O=C(Nc1cc2c(cc1Cl)-c1ccc([N+](=O)[O-])cc1C2=NO)C(F)(F)F	0	0	57	0	0	0
CCCC(=O)N1CCCC1(C)C(=O)Nc1cc(OC)c(OC)c(OC)c1 (stereo not given)	0	0	0	0	0	0
Cc1cccc(NC(=O)C(Cc2ccccc2)c2nn[nH]n2)c1C (stereo not given)	0	0	0	0	0	0
COC1=CC(=O)C(OC)=C(OC)C1=O	0	0	63	58	0	0
COc1ccc2c(c1)C1(Nc3ccccc3-c3nc4ccccc4n31)C(=O)N2 (stereo not given)	0	0	0	0	0	0
COc1ccc(OC[C@@H](O)CNC(=O)c2cccc3c2C(=O)c2ccc(-c4ccc(F)cc4OCc4ccccc4)cc2S3(=O)=O)cc1	0	0	0	0	0	0
CN(C)CCC(=O)C(Cc1ccccc1)c1ccccc1 (stereo not given)	0	0	89	0	0	0
Brc1ccccc1OCCNCc1ccccc1	0	0	0	0	0	0
OC1(c2cccc(C(F)(F)F)c2)CCN(c2ncnc3c2[nH]c2ccccc23)CC1	0	53	0	0	58	0
Cc1cn([C@H]2C[C@H](O)[C@@H](CNC(=O)[C@H](N)Cc3cn(COCc4ccccc4)cn3)O2)c(=O)[nH]c1=O	0	0	0	0	51	0
Cc1ccc(C2CN=NC23CCc2ccccc2C3=O)cc1 (stereo not given)	0	0	0	0	55	0
COc1ccc(-c2oc3ncnc(NCCCN(C)C)c3c2-c2ccc(OC)cc2)cc1	0	0	104	0	0	0
CC(NCCCOc1cccc2ccccc12)c1ccccc1 (stereo not given)	0	0	94	0	0	0
COc1ccccc1CNS(=O)(=O)c1ccc2c(c1)NC(=O)CO2	0	0	0	0	0	0
CNC(=O)COC(=O)/C=C/c1cn(-c2ccccc2)nc1-c1ccc2c(c1)OCCO2	0	0	0	0	0	0
